This note sets out measurements from PubChem BioAssay (EPA / NIEHS).

Where “and” joins values, the source holds several entries; their conditions need not be identical. Equal entries are not always repeated. The source holds several records for some structures; these can differ, active in one and inactive in another. Calls of active or inactive are those of the source. How the source made its calls: active means hit-call score of the fitted dose curve at least 0.9, where 1 is the maximum; inactive means score below 0.9.

Read-out in experiment [1]: Human Leukocyte Antigen - DR isotype (HLADR), HLA-DRA (gene 3122)
In words: BSK_BE3C_HLADR: BioMAP Diversity Plus: BE3C Assay for Human Leukocyte Antigen - DR isotype (HLADR) Biomarker Activity (AID 2283032). Particulars: primary human bronchial epithelial cells; actives raise or lower the signal. The method in brief: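 Primary human bronchial epithelial cells (BE3C); 24 h chemical exposure; HLA-DR by ELISA; bidirectional curve fit vs DMSO baseline.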

Read-out in experiment [2]: Vascular cell adhesion molecule 1 (VCAM1), VCAM1 (gene 7412)
In words: BSK_4H_VCAM1: BioMAP Diversity Plus: 4H Assay for Vascular cell adhesion molecule 1 (VCAM1) Biomarker Activity (AID 2283033).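 On outcome: cell-surface VCAM-1 protein measured by ELISA.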 Particulars: primary human endothelial cells (HUVEC); actives raise or lower the signal. In short, it runs like this: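 HUVEC, 24 h post-dose; VCAM-1 by ELISA. Bidirectional curve fit vs DMSO baseline. Parallel SRB total-protein stain (0.1% SRB after 10% TCA fixation, 560 nm) for cytotoxicity.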

Read-out in experiment [3]: Interferon-gamma inducible Protein 10 (IP10), CXCL10 (gene 3627)
In words: BSK_BE3C_IP10: BioMAP Diversity Plus: BE3C Assay for Interferon-gamma inducible Protein 10 (IP10) Biomarker Activity (AID 2283034). The settings on record: primary human bronchial epithelial cells; actives raise or lower the signal. The method in brief: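 ELISA readout of IP-10 in BE3C system: primary human bronchial epithelial cells, 24 h post-dosing; bidirectional curve fit vs DMSO baseline.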

Read-out in experiment [4]: Monokine induced gamma interferon (MIG), CXCL9 (gene 4283)
In words: BSK_BE3C_MIG: BioMAP Diversity Plus: BE3C Assay for Monokine induced gamma interferon (MIG) Biomarker Activity (AID 2283035).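 On outcome: MIG protein measured by ELISA in BE3C cultures after 24 h of dosing.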 Particulars: primary human bronchial epithelial cells; actives raise or lower the signal. In short, it runs like this: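 hu bronchial epithelial 1° cells, 24 h cpd; MIG by ELISA; bidirectional fit, DMSO = baseline.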

Read-out in experiment [5]: Transforming growth factor beta 1 (TGFb1), TGFB1 (gene 7040)
Description: BSK_BE3C_TGFb1: BioMAP Diversity Plus: BE3C Assay for Transforming growth factor beta 1 (TGFb1) Biomarker Activity (AID 2283036;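 on outcome: TGF-b1 protein level measured by ELISA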). The settings on record: primary human bronchial epithelial cells; actives raise or lower the signal. The method in brief:
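Read-out: ELISA for TGF-b1 in primary human bronchial epithelial cultures, 24 h post-dose. Bidirectional curve fitting vs DMSO control; gain or loss of signal both scored.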

Read-out in experiment [6]: Plasminogen activator inhibitor-1 (PAI1), SERPINE1 (gene 5054)
In words: BSK_BE3C_PAI1: BioMAP Diversity Plus: BE3C Assay for Plasminogen activator inhibitor-1 (PAI1) Biomarker Activity (AID 2283037). Particulars: primary human bronchial epithelial cells; actives raise or lower the signal. In short, it runs like this:
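ELISA read-out of PAI-1 from human bronchial epithelial primary cells, 24 h post-dosing; bidirectional curve fit vs DMSO baseline, gain or loss of signal scored.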

Read-out in experiment [7]: urokinase plasminogen activator (uPA), PLAU (gene 5328)
In words: BSK_BE3C_uPA: BioMAP Diversity Plus: BE3C Assay for urokinase plasminogen activator (uPA) Biomarker Activity (AID 2283038).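 On outcome: uPA protein level quantified by ELISA in cell cultures; uPA read one day after compound addition.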 Particulars: primary human bronchial epithelial cells; actives raise or lower the signal. The method in brief:
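Bronchial epithelial cells (human, primary); chemical 24 h; uPA by ELISA; bidirectional fit vs DMSO. SRB (0.1%, after 10% TCA fixation, 560 nm) in parallel cultures for cytotoxicity.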

Read-out in experiment [8]: Urokinase-type plasminogen activator receptor (uPAR), PLAUR (gene 5329)
In words: BSK_BE3C_uPAR: BioMAP Diversity Plus: BE3C Assay for Urokinase-type plasminogen activator receptor (uPAR) Biomarker Activity (AID 2283039).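 On outcome: uPAR protein level measured by ELISA on the cells; cells exposed to compound for one day before measurement.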 Particulars: primary human bronchial epithelial cells; actives raise or lower the signal. The method in brief:
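ELISA readout of uPAR on human lung primary bronchial epithelial cells, 24 h post-dosing. Bidirectional curve fit relative to DMSO vehicle baseline; gain or loss of signal both scored.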

Read-out in experiment [9]: Interleukin-6 (IL6), IL6 (gene 3569)
Description: BSK_CASM3C_IL6: BioMAP Diversity Plus: CASM3C Assay for Interleukin-6 (IL6) Biomarker Activity for (AID 2283040). Particulars: primary human coronary artery smooth muscle cells; actives raise or lower the signal.

Read-out in experiment [10]: Tissue plasminogen activator (tPA), PLAT (gene 5327)
In words: BSK_BE3C_tPA: BioMAP Diversity Plus: BE3C Assay for Tissue plasminogen activator (tPA) Biomarker Activity (AID 2283041).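 On outcome: tPA level quantified by ELISA one day after compound addition.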 The settings on record: primary human bronchial epithelial cells; actives raise or lower the signal. In short, it runs like this:
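ELISA read-out of tPA on human primary bronchial epithelial cells, 24 h post-dosing; bidirectional fit vs DMSO negative control/baseline.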

For the molecule `CCNc1nc(NC(C)C)nc(SC)n1`, the outcome in [1], in [2], in [3], in [4], in experiment [5] and in [6] was inactive. The result in experiment [7], in [8], in experiment [9] and in experiment [10] was inactive.

`CCSC(=O)N(CC)C1CCCCC1`: the outcome in experiment [1], in experiment [2], in experiment [3], in [4], in experiment [5] and in experiment [6] was inactive. Further, the outcome in [7], in experiment [8], in experiment [9] and in experiment [10] was inactive.

Regarding `CC(C)(O)C(=O)Nc1ccc([N+](=O)[O-])c(C(F)(F)F)c1`, the result in experiment [1], in experiment [2], in experiment [4], in [5], in experiment [6] and in experiment [7] was inactive. Also, the outcome in experiment [8] and in experiment [10] was inactive. The half-maximal activity concentration (AC50) is 24.6 µM (active) in [3] and 29.1 µM (active) in experiment [9].

With `CCCCCCCCCc1ccc(O)cc1`, the AC50 in experiment [1] was 13.6 µM (active); in experiment [2], 15.8 µM (active); in experiment [3], 13.1 µM (active); in experiment [4], 18.5 µM (active); in [5] it was 16.4 µM (active); in experiment [6], 15.7 µM (active). The concentration at half-maximal activity (AC50) is 15.1 µM (active) in experiment [7], 15.7 µM (active) in experiment [8], 27.8 µM (active) in [9] and 7.58 µM (active) in experiment [10].

On to `Cc1cc2c3c(c1)C(c1ccccc1)=N[C@@H](NC(=O)c1ccncc1)C(=O)N3CC2`, for which the outcome in [1], in [2], in experiment [3], in experiment [4], in [5] and in experiment [6] was inactive. The outcome in experiment [7], in experiment [8], in experiment [9] and in [10] was inactive.

With `ClC1=C(Cl)[C@]2(Cl)[C@@H]3[C@@H]4C[C@@H]([C@H]5O[C@@H]45)[C@@H]3[C@@]1(Cl)C2(Cl)Cl`, the result in experiment [1], in [2], in [3], in experiment [4], in experiment [5] and in experiment [6] was inactive. Also, the outcome in experiment [7], in experiment [8], in experiment [9] and in [10] was inactive.

In the case of `Clc1ccc(C(Cl)(Cl)Cl)cc1`, the result in experiment [1], in [2], in experiment [3], in experiment [4], in experiment [5] and in experiment [6] was inactive. Moreover, the outcome in experiment [7], in experiment [8], in [9] and in [10] was inactive.

For the molecule `Oc1ccc(Cl)cc1Cl`, the outcome in experiment [1], in [2], in experiment [3], in [4], in experiment [5] and in [6] was inactive. In addition, the result in [7], in [8], in experiment [9] and in [10] was inactive.

Turning to `CN(C)CCO`, the outcome in [1], in experiment [2], in [3], in [4], in experiment [5] and in experiment [6] was inactive. The result in [7], in experiment [8], in experiment [9] and in [10] was inactive.

With `NS(=O)(=O)C(F)(F)C(F)(F)C(F)(F)C(F)(F)C(F)(F)C(F)(F)C(F)(F)C(F)(F)F`, the AC50 was 5.61 µM (active) and 37.8 µM (active) and 37.6 µM (active) in experiment [1]; 32.1 µM (active) and 50.1 µM (active) and 46 µM (active) in [2]; 10.2 µM (active) and 27 µM (active) and 23.1 µM (active) in experiment [3]; 58.2 µM (active) and 54.8 µM (active) in experiment [4]; 10.5 µM (active) in experiment [5]; 10.4 µM (active) and 17.1 µM (active) and 15.5 µM (active) in [6]. Besides, the half-maximal activity concentration (AC50) in experiment [7] is 47.3 µM (active) and 55.1 µM (active); in [8] it was 51.1 µM (active) and 54.9 µM (active); in experiment [10], 45.5 µM (active) and 37 µM (active). The result in experiment [4], in [7], in experiment [8], in experiment [9] and in experiment [10] was inactive.

As for `CC1=C2C[C@H]3[C@@H](CC=C4C[C@@H](O)CC[C@@]43C)[C@@H]2CC[C@]12O[C@@H]1C[C@H](C)CN[C@H]1[C@H]2C`, the result in [1], in [2], in [3], in experiment [4], in experiment [5] and in experiment [6] was inactive. Besides, the outcome in experiment [7], in [8], in [9] and in experiment [10] was inactive.

Regarding `CCC(C)c1cc([N+](=O)[O-])cc([N+](=O)[O-])c1O` (centres undefined), the AC50 is 20 µM (active) in experiment [1]; 9.62 µM (active) in [2]; 1.87 µM (active) in [3]; 0.911 µM (active) in experiment [5]; 1.39 µM (active) in [6]; 4.72 µM (active) in [7]. Moreover, the AC50 in experiment [10] is 1.28 µM (active). In addition, the result in experiment [4], in experiment [8] and in [9] was inactive.

With `CCC(C)(CC)c1cc(NC(=O)c2c(OC)cccc2OC)on1`, the outcome in experiment [1], in experiment [2], in experiment [3], in experiment [4], in [5] and in [6] was inactive. For the same molecule, the result in experiment [7], in experiment [8], in experiment [9] and in [10] was inactive.

On to `Nn1cnnc1`, for which the result in experiment [1], in experiment [2], in experiment [3], in experiment [4], in experiment [5] and in [6] was inactive. The outcome in [7], in experiment [8], in experiment [9] and in experiment [10] was inactive.

Consider `Cc1ccc(O)c(C)c1`, for which the outcome in experiment [1], in experiment [3], in experiment [4], in experiment [5], in [6] and in [7] was inactive. Besides, the outcome in experiment [8] and in [10] was inactive. The AC50 was 5.94 µM (active) in [2] and 1.29 µM (active) in experiment [9].

In the case of `CCCN(CCC)N=O`, the outcome in [1], in experiment [2], in [3], in experiment [4], in [5] and in experiment [6] was inactive. The outcome in [7], in [8], in experiment [9] and in experiment [10] was inactive.

The term AC50 denotes the concentration giving half of the maximal activity seen.
